Reference: PubChem BioAssay (NCI)
The panel holds about 83,000 compounds, 20% with a hit somewhere; the sample as a whole holds those more often.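 Method: cells in 96-well plates; compound added at one concentration; 48 h incubation; percent growth measured; values under 10 scored active.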 A number with no mark means an inactive call. Calls of active or inactive are those of the source.

What follows are compounds tested on SK-MEL-28 melanoma (assay: NCI-60 one-dose screen, 48 h (100 = growth as untreated, 0 = no growth, -100 = all killed)). Conditions: 10 µM unless noted.

Compound	growth
COC(C(=O)[C@@H](O)[C@@H](C)O)[C@@H]1Cc2cc3cc(O[C@H]4C[C@@H](O[C@H]5C[C@@H](O)[C@H](O)C(C)O5)[C@H](O)C(C)O4)c(C)c(O)c3c(O)c2C(=O)[C@H]1O[C@H]1C[C@@H](O[C@H]2C[C@@H](O[C@H]3C[C@@H](O)[C@H](OC)C(C)O3)[C@@H](O)C(C)O2)[C@H](O)C(C)O1 (stereo not given in full)	-34.1% (active)
COC(=O)CNC(=O)[C@H](Cc1ccccc1)NCc1ccncc1	114%
O=C(O)c1[nH]c(=O)[nH]c(=O)c1[N+](=O)[O-]	121%
Cc1nnc(NC(=O)c2nc(S(=O)(=O)Cc3ccc(F)cc3)ncc2Cl)s1	50.5%
O=C1Nc2ccc(Br)cc2/C1=N/c1n[nH]c(=S)s1	114%
N#CC1=C(c2ccc(Cl)cc2)Nc2c(c(-c3ccc(Cl)cc3)nn2-c2ccccc2)C12C(=O)Nc1ccc(Cl)cc12 (stereo not given)	79.6%
O=C1CNC(c2ccccc2)C(c2ccccc2)N1 (stereo not given)	171%
CN1CCN(Cc2ccc3c(NNC(=O)c4ccccc4)nc4cc(F)ccc4n23)CC1	34.9%
CC(C)=NNc1ccccn1	57.1%
Cc1ccc(/C=N/Nc2nc(Nc3ccccc3)nc(-n3nc(C)cc3C)n2)cc1	68.6%
